19 compounds from PubChem BioAssay (NCI) can be followed below.

Where “and” joins values, the source holds several entries; their conditions need not be identical. Equal entries are not always repeated. The panel holds about 79,000 compounds, 15% with a hit somewhere; the sample as a whole holds those more often. Values without a mark were called inactive. Calls of active or inactive are those of the source. Cut-off read from the data, not from the text of the source: active = growth inhibition above about 70%; inactive = the rest.

Assay [1] is described as follows: NCI Yeast Anticancer Drug Screen. Data for the rad50 strain (AID 155).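 Note: 0% = growth of vehicle-only cultures of the same strain.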 The settings on record: S. cerevisiae rad50 strain growth inhibition, active compounds read high; at 50.0 µM unless noted. In short, it runs like this: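 Compounds were tested on a yeast strain with an engineered DNA damage repair alteration; the reported value is growth inhibition normalised to vehicle treatment.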

Assay [2] in a line: NCI Yeast Anticancer Drug Screen. Data for the mec2-1 strain (AID 157). Particulars: S. cerevisiae mec2-1 strain, active compounds read high; at 50.0 µM unless noted. In short, it runs like this:
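Each compound was tested on mec2-1 yeast, a strain altered in DNA damage repair or cell cycle control. Growth inhibition is reported relative to vehicle.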

The nature of assay [3]: NCI Yeast Anticancer Drug Screen. Data for the sgs1 mgt1 strain (AID 161).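 Note: 0% = growth of cultures given vehicle only.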 Particulars: S. cerevisiae sgs1 mgt1 strain, active compounds read high; at 50.0 µM unless noted. An outline of the steps: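 Read-out: growth inhibition vs vehicle controls. Cells: mutant yeast strain deficient in DNA damage repair.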
Assay [4] in a line: NCI Yeast Anticancer Drug Screen. Data for the cln2 rad14 strain (AID 165).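 Note: 0% = growth equal to vehicle treated cultures.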 The settings on record: S. cerevisiae cln2 rad14 strain, active compounds read high; at 50.0 µM unless noted. In short, it runs like this: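 Test compounds were added to cln2 rad14 yeast cultures; inhibition of growth was then determined by comparison with vehicle treatment.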
Assay [5] can be described thus: NCI Yeast Anticancer Drug Screen. Data for the bub3 strain (AID 167). The settings on record: S. cerevisiae bub3 mutant strain, active compounds read high; at 50.0 µM unless noted. An outline of the steps: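 Growth of a checkpoint-deficient yeast mutant is measured after compound exposure. Values represent inhibition relative to vehicle.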
Assay [6] can be described thus: NCI Yeast Anticancer Drug Screen. Data for the mlh1 rad18 strain (AID 175). Particulars: S. cerevisiae mlh1 rad18 strain growth inhibition, active compounds read high; at 50.0 µM unless noted. In short, it runs like this: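 Inhibition values reflect reduced growth of mutant yeast versus vehicle-treated controls following compound exposure; the mutations affect DNA damage repair.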

In the case of `NC(C(=O)O)c1ccc(CBr)cc1` (centres undefined), the growth inhibition in assay [1] was 9.5%; in assay [2] it was -12.3%; in assay [3] it was -10.2%; in assay [4] it was 4.25%; in assay [5], -1.6%; in assay [6], -64.5%.
In the case of `O=C1c2c(Br)sc(Br)c2C(NC(=O)C(F)(F)F)C1O` (centres undefined), the growth inhibition is 10.3% in assay [1]; 18.3% in assay [2]; -12.3% in assay [3]; -11% in assay [4]; 3.95% in assay [5]; -27.4% in assay [6].
Regarding `O=C1/C(=N\[O-])C(S(=O)(=O)[O-])=Cc2cc(S(=O)(=O)[O-])cc(O)c21.O=C1/C(=N\[O-])C(S(=O)(=O)[O-])=Cc2cc(S(=O)(=O)[O-])cc(O)c21.[Cu+2]`, the growth inhibition was -1.8% in assay [1]; 8.1% in assay [2]; -0.65% in assay [3]; -11.7% in assay [4]; -2.4% in assay [5]; -19.5% in assay [6].
As for `CC(=O)OCC(C)O` (centres undefined), the growth inhibition in assay [1] was 28%; in assay [2], -9.7%; in assay [3] it was 14.3%; in assay [4], -0.3%; in assay [5] it was 1.2%; in assay [6], 2%.
Regarding `CCCCCCCCCCCCCCCCCC(=O)N/N=C/c1cc(C(C)(C)C)c(O)c(C(C)(C)C)c1`, the growth inhibition in assay [1] was -32.6%; in assay [2], 13.7%; in assay [3], -14.1%; in assay [4], -35.2%; in assay [5] it was -1.1%; in assay [6], 2.45%.
As to `Cc1cccc2ccc(-c3cc4ccccc4s3)nc12`, the growth inhibition in assay [1] was -5.95%; in assay [2], -15.1%; in assay [3], -3.1%; in assay [4] it was -87.6%; in assay [5], -10.2%; in assay [6], -21.1%.
Consider `CCOC(Cc1ccccc1)OCC`, for which the growth inhibition in assay [1] is 20.9%; in assay [2], 19.9%; in assay [3], 18.4%; in assay [4], -0.7%; in assay [5], 10.9%; in assay [6] it was 12.7%.
Consider `COc1ccc2c(c1)[n+](=O)c(C(=O)CC(=O)C(=O)Nc1cccc(C)c1C)c(C)n2[O-]`, for which the growth inhibition is 2.35% in assay [1]; 13.3% in assay [2]; -9.55% in assay [3]; 9.45% in assay [4]; 5.3% in assay [5]; 14.8% in assay [6].
As for `O=C1CC2(C(=O)O)CC3CC2C(O1)C3I` (centres undefined), the growth inhibition in assay [1] was 13.7%; in assay [2], 10.6%; in assay [3], 24.1%; in assay [4], 13.1%; in assay [5], 14.5%; in assay [6] it was 21.2%.
On to `N=C(N)C1CN(CC=O)C(=O)NC1=O` (centres undefined), for which the growth inhibition in assay [1] was -11.7%; in assay [2], 11.1%; in assay [3], -2.65%; in assay [4], 24.9%; in assay [5], -4.15%; in assay [6], 11.8%.
Regarding `Cc1cccc(NC(=O)OC/C=C/c2ccccc2)c1`, the growth inhibition was 10.3% in assay [1]; 70.5% (active) in assay [2]; 53.5% in assay [3]; 0.65% in assay [4]; 31.4% in assay [5]; 4.95% in assay [6].
`Nc1cc(N)c(N)cc1N`: the growth inhibition in assay [1] was -30.1% and -6.2%; in assay [2], 16.8% and -29.1%; in assay [3] it was 13% and -4.9%; in assay [4], -1.7% and 21.8%; in assay [5], 41.7% and -13.9%; in assay [6], 15% and 8.75%.
Take `Oc1ccccc1/C=N\N=C\NN/C=N/N=C/c1ccccc1O`: the growth inhibition in assay [1] was -8.1%; in assay [2], -0.75%; in assay [3], -4%; in assay [4] it was 13.8%; in assay [5], 6.4%; in assay [6], 5.55%.
For the compound `C/C(CCCCCCCCCCCC/C(C)=N\Nc1ccc([N+](=O)[O-])cc1[N+](=O)[O-])=N/Nc1ccc([N+](=O)[O-])cc1[N+](=O)[O-]`, the growth inhibition in assay [1] is -15.8%; in assay [2], 5.25%; in assay [3], -3.2%; in assay [4] it was 27.2%; in assay [5] it was 2.3%; in assay [6], 31.6%.
`CN=c1ss/c(=N\C(=S)N(C)C)n1C1CCCCC1`: the growth inhibition is -9.6% in assay [1]; -0.55% in assay [2]; 14% in assay [3]; 13.1% in assay [4]; 0% in assay [5]; 21.2% in assay [6].
In the case of `CCC(CC)/C(=N/Nc1ccc([N+](=O)[O-])cc1[N+](=O)[O-])C1=CCCCC1`, the growth inhibition in assay [1] was -8.3%; in assay [2] it was -12.1%; in assay [3], -5.1%; in assay [4], -24.1%; in assay [5], -7.3%; in assay [6], -15.7%.
On to `CC1C(c2ccccc2)OCCN1CN1C(=O)c2ccccc2C1=O` (centres undefined), for which the growth inhibition was 10.8% in assay [1]; 17.4% in assay [2]; 12.4% in assay [3]; 21.8% in assay [4]; 17.1% in assay [5]; -3.6% in assay [6].
Regarding `CCc1n[nH]c(=O)n1-n1c(C)ccc1C`, the growth inhibition is -15.8% in assay [1]; -25.9% in assay [2]; -5.2% in assay [3]; 3.15% in assay [4]; -33% in assay [5]; -15.2% in assay [6].
As to `CC(=O)OCC1OC(n2c3c(c(-c4cccc5ccccc45)c(C#N)c2=S)CCCC3)C(OC(C)=O)C(OC(C)=O)C1OC(C)=O` (centres undefined), the growth inhibition was -1.25% in assay [1]; -5.3% in assay [2]; 14% in assay [3]; 6.15% in assay [4]; -5.8% in assay [5]; 12.7% in assay [6].
